# Compounds with a hit are over-represented: about 5.5% of the library has one in this group of screens.
# Coupling enz: coupling enzyme interference in Giardia aldolase counter-screen; AID 2472; coupling enzyme system counterscreen, AmpLite Red fluorescence; activity change, negative = inhibition, % at 58.2 µM, hits read low; 290,000 compounds, 0.67% hits; in the data active = activity change below about -30%
#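 Activity here indicates interference with the coupling reaction, not aldolase inhibition. Compounds at 57.5 uM final met coupling enzymes for 10 min at RT; substrate and AmpLite Red detection followed, with a 525/598 nm fluorescence read after 20 min.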
# Sfp inh: Sfp phosphopantetheinyl transferase inhibition; Q9F4F7; Biochemical Sfp PPTase activity, qHTS; Potency, µM, most hits filed as inhibitors; 310,000 compounds, 3.5% hits; AID 1490;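 note: the enzyme is Sfp with the accession as filed and its product quenches rhodamine fluorescence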
#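 Sfp 15 nM + cpd, 15 min RT; start w/ rhodamine-CoA 5 uM, BHQ-2-YbbR 12.5 uM (final); 50 mM Hepes pH 7.6, 10 mM MgCl2, 0.01% NP-40, 0.01% BSA; read 525/598 nm at 0 and 30 min.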
# Giardia kill: kills Giardia lamblia; Giardia lamblia trophozoite viability; AID 540267; 340,000 compounds, 0.15% hits; activity change, % at 7.66 µM, hits read low; in the data active = activity change below about -80%; inconclusive = between about -30% and that limit;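 note: parasites exposed to compound for two days anaerobically before the ATP read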
#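 Each well holds 100 Giardia trophozoites and compound. After two days (48 hrs) at 37 deg C in anaerobic conditions, ATP is quantified by luminescence.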
# ELG1 repair inh: ELG1-dependent DNA repair inhibition | HEK293T ELG1-luciferase reporter, luminescence, 16 h; DNA damage induced by 5-fluorouridine | Potency, µM (series often up to 46.1 µM), most hits filed as inhibitors | 330,000 compounds, 2.3% hits | AID 504467; note: nearly all actives have a fitted effect of over 55% in size
#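 DMSO vehicle served as the neutral condition. Each well held 2,000 cells given 5-fluorouridine plus compound; after 16 hr at 37 °C/5% CO2, ONE-Glo was added and luciferase measured 30 min later.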
# A number is an active result; n = inactive; u = inconclusive; x = not tested or not shown; ! = not active in a repeat. Unless noted, calls come from the whole dose curve; as a rule, active = well fitted curve in the direction sought with a large enough effect; inconclusive = small, poorly fitted or top-dose-only effect, or another doubt; inactive = no such curve, though single readings can be large; an effect the other way counts as inactive or inconclusive.
SMILES,Coupling enz,Sfp inh,Giardia kill,ELG1 repair inh
C=CCn1c(O)c(N=NC(=S)Nc2ccccc2F)c2ccccc21,n,n,n,6.5µM
Cc1cccc(C(=O)c2c(N)sc3c2CCCC3)c1,n,45µM,n,n
CCc1ccc(NC(=O)CS(=O)CC(=O)Nc2ccc(N3CCOCC3)cc2)cc1 (stereo not given),n,n,n,n
Cc1ccc(O)c(Nc2ncnc3ccc([N+](=O)[O-])cc23)c1,n,n,n,13µM
O=C(NCC1CCCN(C(=O)Cc2ccccc2Cl)C1)c1ccc(F)cc1 (stereo not given),x,n,n,n
COCCNC(=S)N1CCN(C/C=C/c2ccccc2)CC1,n,n,n,n
Cc1ccc(NC(=O)c2sccc2C)nc1,x,n,n,u
Cc1ccccc1Nc1nc(-c2sc(NC(=O)c3cccc(Cl)c3)nc2C)cs1,n,n,x,n
COc1ccc(NC(=O)CN(C)C(=O)c2cc(-c3ccco3)nc3ccccc23)cc1,x,x,n,18µM
Cc1ccc(NC(=O)c2cc(=O)c3ccccc3o2)cc1S(=O)(=O)N1CCCCC1,n,n,n,16µM
N#CC(=C(/N)Sc1ccccc1N)/C(C#N)=C(\N)Sc1ccccc1N,x,56µM,x,x
COc1cccc(CNC2CCCCCCC2)c1OC,n,n,n,n
O=C(CN1CCN(C(=O)C2CCCO2)CC1)Nc1cc(C(F)(F)F)ccc1Cl (stereo not given),n,n,n,n
CCOC(=O)c1c(-c2ccc(OC)cc2)csc1NC(=O)CCN1C(=O)c2ccccc2C1=O,n,50µM,n,u
COc1cc(/C=C/C(=O)OCC(=O)Nc2cc(S(=O)(=O)N3CCOCC3)ccc2Cl)cc(OC)c1OC,x,x,n,18µM
CO/N=C1/[C@H]2O[C@@H]2[C@@H](O)[C@H]2[C@H]1CCn1c(=O)n(-c3ccccc3)c(=O)n12,n,n,x,x
Cc1nc(C)c(-c2csc(Nc3ccc(S(N)(=O)=O)cc3)n2)s1,n,n,n,u
O=C(CSc1nc(-c2ccccc2)ns1)NCC1CCCO1 (stereo not given),x,35µM,n,u
Cc1onc(-c2ccccc2Cl)c1C(=O)Nc1nnc(C2CCCCC2)s1,x,x,n,x
CC(C)C1/C(=N/O)CC(c2ccccc2)NC1c1ccccc1 (stereo not given),n,n,n,16µM
O=C(Nc1ccc2c(c1)C(=O)OC2)c1ccc(C(F)(F)F)cc1,n,n,n,n
O=C(Nc1ccc2nccnc2c1)N1CCCCCC1,x,x,n,x
COCCNc1oc(/C=C/c2ccccc2OC)nc1S(=O)(=O)c1ccccc1,n,n,n,10.3µM
Cc1ccc(-n2ncc3c(NCc4ccccn4)ncnc32)c(C)c1,n,44.7µM,n,n
Cc1noc(C)c1COc1ccc(C(=O)N2CCN(S(=O)(=O)c3ccc(F)cc3)CC2)cc1,x,x,n,x
SMILES,Coupling enz,Sfp inh,Giardia kill,ELG1 repair inh
CC(Sc1nnc(-c2cccnc2)o1)C(=O)NC1CCCCC1 (stereo not given),x,x,n,n
CSCCC(NC(=O)c1ccccc1Br)C(=O)NNC(=O)c1cc(C)oc1C (stereo not given),x,x,n,n
O=C(CN1CCOCC1)c1c[nH]c2ccccc12,n,n,n,n
N#CC(C#N)=C1C(=O)N(CCN2CCOCC2)c2ccccc21,-36,n,n,n
COc1ccc(-c2csc(NC(=S)NC(=O)c3cccs3)n2)cc1OC,n,31.6µM,n,20.6µM
COc1ccc(NC(=S)Nc2cccc3cnccc23)cc1,-36.6,u,n,n
C/C(Cn1nnc([N+](=O)[O-])n1)=N\NC(=O)c1ccncc1,-40.3,n,n,u
CC1CCCN(c2ccc(C(=O)Nc3ccc4c(c3)OCO4)cc2[N+](=O)[O-])C1 (stereo not given),n,n,n,21µM
COc1ccccc1N(C)S(=O)(=O)c1ccc(C(=O)Nc2ccc3nc(C)sc3c2)cc1,n,n,n,25.9µM
O=C(CSc1nc(-c2ccc(F)cc2)nc2c1Cc1ccccc1O2)Nc1ccc(C(=O)O)cc1,n,n,n,n
COc1cc(OC)cc(-c2nnc(SCC(=O)N(Cc3ccccc3)C(C)(C)C)o2)c1,n,n,n,23.1µM
O=C(CNC(=O)c1ccc(Br)o1)NCc1cccc(Cl)c1,x,89µM,n,n
O=C(COc1ccccc1)NS(=O)(=O)c1ccccc1,n,n,n,n
O=S(=O)(O)c1cc(O)c2c(N=Nc3ccc(Nc4ccccc4)c4c(S(=O)(=O)O)cccc34)cc(S(=O)(=O)O)cc2c1,x,n,x,x
CN(C)CCCNC(=O)c1ccccn1,n,n,n,n
O=C(c1ccc(-c2cccc(Cl)c2Cl)o1)N1CCOCC1,n,79µM,u,u
CC(=O)Nc1ccc2nc(-c3ccc(Br)o3)[nH]c2c1,n,n,n,u
CC(C)NC(=O)N(C)C[C@@H]1Oc2c(NC(=O)Nc3ccccc3)cccc2C(=O)N([C@H](C)CO)C[C@H]1C,x,x,n,n
N=C1C=CC(=C(c2ccc(N)cc2)c2ccc(N)cc2)C=C1,x,x,n,x
S=C(Nc1ccc2c(c1)OCO2)Nc1ccc2c(c1)OCO2,n,n,n,n
O=C(N/N=C/c1cccc([N+](=O)[O-])c1)c1ccccc1-n1cccc1,-38,n,n,u
CC(=O)O[C@H]1C[C@@]2(O)[C@@H](OC(=O)c3ccccc3)C3[C@@](C)([C@@H](O)C[C@H]4OC[C@@]34OC(C)=O)[C@@H](O)[C@H](OC(C)=O)C(=C1C)C2(C)C (stereo not given in full),n,n,n,n
C[C@H](NC(=O)c1ccccc1)C(=O)N1CCN(c2ccccc2)CC1,n,n,n,n
Cc1nc(NC(=O)c2ccccc2)sc1-c1csc(Nc2ccc(Cl)cc2Cl)n1,n,n,x,u
Cc1ccc(N2C(=O)C3C4C=CC(CC4)C3C2=O)cc1[N+](=O)[O-] (stereo not given),n,32µM,n,n
SMILES,Coupling enz,Sfp inh,Giardia kill,ELG1 repair inh
CCNc1nc(NCC)nc(N/N=C/c2ccc([N+](=O)[O-])o2)n1,n,n,-82,n
CSCC[C@H](N)C(=O)N[C@@H](CCCN=C(N)N)C(=O)N[C@@H](Cc1ccccc1)C(=O)N[C@@H](Cc1ccccc1)C(=O)N[C@H](C(=O)O)C(C)C,n,n,x,x
COc1ccc(-c2csc(NC(=O)c3ccccc3NS(=O)(=O)c3ccc(C)cc3)n2)cc1,n,n,n,13µM
Cc1c(C(=O)Nc2ccc(F)cc2)oc2ccc(S(=O)(=O)N3CCCC3)cc12,n,n,n,u
N#CC1=C(N)SC(N)=C(C#N)C1c1ccoc1,-39,n,x,n
CCOc1cccc(OCCCCn2cnc3ccccc3c2=O)c1,n,n,n,n
C/C(=N\NC(=S)Nc1ccccc1C)c1ccc(O)cc1,n,25.1µM,n,n
CCn1cc(C(=O)NCc2ccco2)c(=O)c2cc(S(=O)(=O)N3CCc4ccccc4C3)ccc21,n,u,n,10µM
COc1ccc(C(=O)c2c(C(F)(F)F)oc3c2C(=O)c2ccccc2C3=O)cc1OC,-54.6,n,n,3.66µM
O=C(Cn1ccc2cc(S(=O)(=O)N3CCCC3)ccc21)NCCc1ccccc1,n,n,n,n
COc1ccc(NC(=O)CSc2nnc(N)s2)cc1S(=O)(=O)N1CCCCC1,x,x,n,n
Cc1nn(-c2ccccc2)c(N)c1C(c1ccc(C(C)C)cc1)c1c(C)nn(-c2ccccc2)c1N,n,n,n,8.2µM
FC(F)(F)c1ccccc1-c1nc(N2CCNCC2)c2ccccc2n1,n,n,x,x
COc1cccc(C(=O)Nc2ccc3nc(N4CCN(c5ncccn5)CC4)cc(C)c3c2)c1OC,n,n,x,2.6µM
